Laboratory results from PubChem BioAssay (NCATS).
Inconclusive results are not listed. Active and inactive are the calls of the source. The call rests on the fitted dose curve; in most records, active means well fitted curve in the direction sought with a large enough effect; inconclusive means small, poorly fitted or top-dose-only effect, or another doubt; inactive means no such curve, though single readings can be large; an effect the other way counts as inactive or inconclusive.

system: Zika virus NS2B-NS3 protease (linked construct); assay: Primary screen NINDS Rhodamine qHTS for Zika virus inhibitors (AID 1347160); conditions: purified NS2B-NS3 protease, Rhodamine110 substrate fluorescence; series mostly up to 57.1 µM; activity change, negative = inhibition: at the top concentration; further: nearly all actives have a fitted effect of over 55% in size
In short: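 Enzyme (25 nM, linked NS2B-NS3) was preincubated 15 min with compound in 10 mM Tris-HCl pH 8.0, 0.01% Tween 20. Rhodamine110 substrate (1.5 microM) was then added and fluorescence read at start and after 15 min.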
On the % scale 0 is the no-effect control and ±100 the full control effect.

Compound | activity change, negative = inhibition | outcome
CN(Cc1cccc(-c2ccncc2)c1)C(=O)Oc1ccc(-c2ccc(C(N)=O)cc2)cc1 | -3.63% (inactive) | –
CN(C(=O)C(c1ccccc1)c1ccccc1)[C@H](CN1CC[C@H](O)C1)c1ccccc1 | – | inactive
Fc1cc(F)c2c(c1)C1C=CCC1C(c1cccnc1)N2 (stereo not drawn) | 18.2% (inactive) | –
C/C=C(\C)C(=O)OC1CC2C(CC=C3CC(OC4CC(OC)C(OC5CC(OC)C(OC6CC(OC)C(OC7CC(OC)C(O)C(C)O7)C(C)O6)C(C)O5)C(C)O4)CCC32C)C2(O)CCC(C(C)=O)C12C (stereo not drawn) | -7.42% [at 15.1 µM] (inactive) | –
CN=C(NS(=O)(=O)c1ccc(Cl)cc1)N1C[C@H](c2ccccc2)C(c2ccc(Cl)cc2)=N1 | -15.2% (inactive) | –
Cc1c(N[C@@H](c2nnc(-c3ccc(C#N)cc3)o2)[C@H](C)O)ccc(C#N)c1Cl | -0.515% (inactive) | –
CC12CCC3C(C1)c1c(cc(O)c(C(=O)c4ccccc4)c1OC3(C)C)O2 (stereo not drawn) | – | inactive [at 33.1 µM]
CN1C(=O)[C@@H](Cc2c[nH]c3ccccc23)N=C(c2ccccc2F)c2ccccc21 | – | inactive
CC[C@H](O)[C@@H](C)[C@H]1O[C@@H]1C[C@H](C)/C=C/C=C(\C)[C@H]1OC(=O)C[C@H](O)CC[C@@](C)(O)[C@@H](OC(C)=O)/C=C/[C@@H]1C | -8.02% (inactive) | –
C=C1C2(C)CC3C(C)(O)C4=CC(=O)OC(C)(C)C4=CCC3(C)C13C(=O)OC(C)C3(O)C2=O (stereo not drawn) | -24.3% [at 33.1 µM] (inactive) | –
CN(C)[C@@H]1C(=O)C(C(N)=O)=C(O)[C@@]2(O)C(=O)C3=C(O)c4c(O)ccc(Cl)c4[C@@](C)(O)C3C[C@@H]12 (stereo partly drawn) | -6.35% (inactive) | –
CC(=O)O[C@H]1C[C@]2(O)[C@@H]3CC[C@@H]4C[C@@H](O)CC[C@]4(C)[C@H]3CC[C@]2(C)[C@H]1c1ccc(=O)oc1 | -5.28% (inactive) | –
CCOc1ccc(Oc2ccc(OCc3cc(F)ccc3F)cc2)c(N)c1 | – | inactive
CC(C)[C@H](NC(=O)c1nn(Cc2ccc(F)cc2)c2ccccc12)C(N)=O | -11.2% (inactive) | –
CCCN(CCC)[C@@H]1CCc2ccc3[nH]c(C#N)cc3c2C1 | – | inactive
Cc1ccc2c(c1)[C@H]1CN(C)CC[C@H]1N2C(=O)CSc1nnnn1-c1ccc(Cl)cc1 | -15.7% (inactive) | –
COC1CCCC(C)OC(=O)Cc2cc(O)cc(O)c2C(=O)C1 (stereo not drawn) | -5.28% [at 33.1 µM] (inactive) | –
C[C@]12CC[C@H](O)C[C@@H]1CC[C@@H]1[C@@H]2CC[C@]2(C)C(=O)CC[C@@H]12 | 13.4% (inactive) | –
CC(=O)OC[C@]12[C@H](OC(C)=O)C(=O)[C@@H]3[C@@H](O)[C@@]14O[C@@]3(C)COC(=O)c1cccnc1[C@@H](C)[C@H](C)C(=O)O[C@@H]([C@H](OC(C)=O)[C@@H]2OC(C)=O)[C@]4(C)O | -11.2% [at 15.1 µM] (inactive) | –
CN1C(=O)N(c2ccc(C#N)c(C(F)(F)F)c2)C(=O)[C@@]1(CO)c1ccccc1 | 7.01% (inactive) | –
COc1cc(O)c2c(c1)CCC[C@@H](O)[C@H](O)C(=O)/C=C\C[C@H](C)OC2=O | – | inactive [at 33.1 µM]
C[C@]12CC[C@H](O)C[C@@H]1CC[C@@H]1[C@@H]2CC[C@]2(C)[C@@H](C3=CC(=O)OC3)CC[C@]12O | – | inactive [at 33.1 µM]
C[C@]12CC[C@H](O)C[C@@]1(O)CC[C@@H]1[C@@H]2CC[C@]2(C)[C@@H](c3ccc(=O)oc3)CC[C@]12O | -6.16% (inactive) | –
COC(=O)C12C(=O)C(C)(O)C(=O)C1(C)C(C)=CC1C34CCC(OC3=O)C(C)(C)C4CCC12C (stereo not drawn) | – | inactive [at 33.1 µM]
CN1Cc2c(ccc3c2OCO3)[C@@H]2[C@H]1c1cc3c(cc1C[C@@H]2O)OCO3 | -0.682% [at 33.1 µM] (inactive) | –

molecular target: Calcium and integrin-binding protein 1 (Homo sapiens) (UniProt Q99828); assay: Primary qHTS for Identification of Calcium Integrin Binding Protein 1 (CIB1) Competitor (AID 1508620); conditions: CIB1-GST / FITC-alphaIIb peptide fluorescence polarization; series mostly up to 114 µM; activity change, negative = inhibition: at the top concentration;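 further: GST tagged CIB1 binding a fluorescein labelled alphaIIb integrin peptide tracer; top concentration of the series differs between compounds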
In short: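 Fluorescence polarization competition: CIB1-GST (1 uM final) preincubated with compound 15 min at room temperature, then FITC-labeled alphaIIb peptide (100 nM final) added for another 15 min. Polarization read at Ex 480/Em 540.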

Chain of Calcium and integrin-binding protein 1 (Homo sapiens) (Q99828 whole entry, looked up): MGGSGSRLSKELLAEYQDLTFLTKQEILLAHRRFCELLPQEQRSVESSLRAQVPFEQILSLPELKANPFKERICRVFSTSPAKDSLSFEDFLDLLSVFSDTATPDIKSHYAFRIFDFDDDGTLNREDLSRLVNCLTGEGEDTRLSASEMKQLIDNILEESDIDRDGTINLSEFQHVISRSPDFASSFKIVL

Compound | activity change, negative = inhibition
CC1=CC(=O)[C@@H](O)[C@@]2(C)C1C[C@H]1OC(=O)[C@H](O)[C@@]3(O)[C@@H](C)[C@@H](O)[C@H](O)C2[C@@]13C (stereo partly drawn) | 8.85% [at 57.7 µM] (inactive)
CN(Cc1cccc(-c2ccncc2)c1)C(=O)Oc1ccc(-c2ccc(C(N)=O)cc2)cc1 | 0.809% (inactive)
Fc1cc(F)c2c(c1)C1C=CCC1C(c1cccnc1)N2 (stereo not drawn) | -4.14% (inactive)
C/C=C(\C)C(=O)OC1CC2C(CC=C3CC(OC4CC(OC)C(OC5CC(OC)C(OC6CC(OC)C(OC7CC(OC)C(O)C(C)O7)C(C)O6)C(C)O5)C(C)O4)CCC32C)C2(O)CCC(C(C)=O)C12C (stereo not drawn) | 5.68% [at 30.2 µM] (inactive)
CN=C(NS(=O)(=O)c1ccc(Cl)cc1)N1C[C@H](c2ccccc2)C(c2ccc(Cl)cc2)=N1 | 4.85% (inactive)
COC1CC(O[C@H]2CC[C@@]3(C)C(CCC4C3CC[C@]3(C)C(C5=CC(=O)OC5)CCC43O)C2)OC(C)C1OC1OC(COC2OC(CO)C(O)C(O)C2O)C(O)C(O)C1O (stereo partly drawn) | 1.19% [at 30.2 µM] (inactive)
C[C@@H]1O[C@@H](OC2CCC3(C=O)C(CCC4C3CCC3(C)C(C5=CC(=O)OC5)C(O)CC43O)C2)[C@H](O)[C@H](O)[C@H]1O[C@@H]1O[C@H](CO)[C@@H](O)[C@H](O)[C@H]1O (stereo partly drawn) | 2.94% [at 30.2 µM] (inactive)
Cc1c(N[C@@H](c2nnc(-c3ccc(C#N)cc3)o2)[C@H](C)O)ccc(C#N)c1Cl | -1.27% (inactive)
CC12CCC3C(C1)c1c(cc(O)c(C(=O)c4ccccc4)c1OC3(C)C)O2 (stereo not drawn) | 1.52% [at 57.7 µM] (inactive)
C=C1C(=O)CC2OC2(C)CC2OC(=O)C(=C)C2C(O)C1OC(=O)/C(C)=C\C (stereo not drawn) | -16.7% [at 57.7 µM] (inactive)
CN1C(=O)[C@@H](Cc2c[nH]c3ccccc23)N=C(c2ccccc2F)c2ccccc21 | 2.6% (inactive)
CCCCCCC1C(=O)O[C@H](C)[C@H](NC(=O)c2cccc(NC=O)c2O)C(=O)O[C@@H](C)[C@@H]1OC(=O)CC(C)C (stereo partly drawn) | -1.19% (inactive)
C=C(C)[C@@]12O[C@@H]1[C@@]1(C)C(=CC2=O)CC[C@@H](OC(C)=O)[C@@H]1C | 0.703% (inactive)
c1ccc([C@@H]2C[C@H]2NC2CCNCC2)cc1 | 1.58% (inactive)
CC(C)[C@H]1OC(=O)[C@H](Cc2ccccc2)N(C)C(=O)[C@@H](C(C)C)OC(=O)[C@H](Cc2ccccc2)N(C)C(=O)[C@@H](C(C)C)OC(=O)[C@H](Cc2ccccc2)N(C)C1=O | -9.02% [at 30.2 µM] (inactive)
CC[C@H](O)[C@@H](C)[C@H]1O[C@@H]1C[C@H](C)/C=C/C=C(\C)[C@H]1OC(=O)C[C@H](O)CC[C@@](C)(O)[C@@H](OC(C)=O)/C=C/[C@@H]1C | -2.31% (inactive)
CC(=O)O[C@H]1C[C@]2(O)[C@@H]3CC[C@@H]4C[C@@H](O)CC[C@]4(C)[C@H]3CC[C@]2(C)[C@H]1c1ccc(=O)oc1 | -2.9% (inactive)

Compound | activity change, negative = inhibition
CN1CCC2=C(C1)c1ccccc1Cc1ccccc12 | 6.74% (inactive)
C=C(C)C(=O)O[C@H]1[C@@H]2[C@H](C)C(=O)O[C@@H]2C[C@@H](C)[C@@H]2C=CC(=O)[C@]21C | -5.8% [at 57.7 µM] (inactive)
CCOc1ccc(Oc2ccc(OCc3cc(F)ccc3F)cc2)c(N)c1 | 4.78% (inactive)
CCN1C[C@]2(COC)CC[C@H](O)[C@@]34C5C[C@@H]6[C@@H](OC)C[C@@](OC(C)=O)(C5[C@@H]6OC(C)=O)[C@H]([C@H](OC)C23)[C@@H]14 (stereo partly drawn) | 0.864% [at 57.7 µM] (inactive)
CCCN(CCC)[C@@H]1CCc2ccc3[nH]c(C#N)cc3c2C1 | 0.827% (inactive)
Cc1ccc2c(c1)[C@H]1CN(C)CC[C@H]1N2C(=O)CSc1nnnn1-c1ccc(Cl)cc1 | -3.75% (inactive)
COC1CCCC(C)OC(=O)Cc2cc(O)cc(O)c2C(=O)C1 (stereo not drawn) | 4.88% [at 57.7 µM] (inactive)
C[C@]12CC[C@H](O)C[C@@H]1CC[C@@H]1[C@@H]2CC[C@]2(C)C(=O)CC[C@@H]12 | -1.09% (inactive)
CC(=O)OC[C@]12[C@H](OC(C)=O)C(=O)[C@@H]3[C@@H](O)[C@@]14O[C@@]3(C)COC(=O)c1cccnc1[C@@H](C)[C@H](C)C(=O)O[C@@H]([C@H](OC(C)=O)[C@@H]2OC(C)=O)[C@]4(C)O | 0.157% [at 30.2 µM] (inactive)
CN1C(=O)N(c2ccc(C#N)c(C(F)(F)F)c2)C(=O)[C@@]1(CO)c1ccccc1 | -3.53% (inactive)
CCCCCn1cc(C(=O)Oc2cccc3cccnc23)c2ccccc21 | 3.2% (inactive)
COc1cc(O)c2c(c1)CCC[C@@H](O)[C@H](O)C(=O)/C=C\C[C@H](C)OC2=O | -10.7% [at 57.7 µM] (inactive)
COc1cc(C(=O)N2CC[C@@H](O)[C@@H](N)C2)cc2nc(-c3cc4ccccc4n3CC3CC3)n(C)c12 | 0.184% [at 57.7 µM] (inactive)
C[C@]12CC[C@H](O)C[C@@H]1CC[C@@H]1[C@@H]2CC[C@]2(C)[C@@H](C3=CC(=O)OC3)CC[C@]12O | 1.16% [at 57.7 µM] (inactive)
COC(=O)C12C(=O)C(C)(O)C(=O)C1(C)C(C)=CC1C34CCC(OC3=O)C(C)(C)C4CCC12C (stereo not drawn) | 2.07% [at 57.7 µM] (inactive)
CC1=CC2OC3CC(O)[C@](C)([C@@]2(C)C(O)C1=O)[C@]31CO1 (stereo partly drawn) | -4.26% (inactive)
